Compound activity as filed in PubChem BioAssay.
Many of the other results were omitted from the sample, so hits are more common in it than they were.
RE007 growth inh: qHTS Assay for Inhibitors of the HIV-1 protein Vpr; 360,000 compounds, 0.21% hits; Potency, µM (highest dose often 92.2 µM), actives largely listed as inhibitors; S. pombe RE007 Vpr strain, BacTiter-Glo ATP luminescence, 24 h; active means well fitted falling curve with a large enough effect; inconclusive means small, poorly fitted or top-dose-only effect; inactive means no such curve, though single readings can be large or run the other way; further: nearly all actives have a fitted effect of over 50% in size
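Fission yeast strain RE007, carrying one chromosomally integrated HIV-1 vpr copy, was seeded at OD 0.01 in PMG+AL medium with 23 nL pinned compound. After 24 h at 30 °C and 99% humidity, viability was read by BacTiter-Glo luminescence.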
Giardia FBPA inh-1: qHTS Assay for Inhibitors of Fructose-1,6-bisphosphate Aldolase from Giardia Lamblia; purified Giardia FBPA; Potency, µM (series often up to 59.6 µM), most hits filed as inhibitors; 290,000 compounds, 0.71% hits; further: nearly all actives have a fitted effect of over 55% in size
Target sequence (A8B2U2 whole entry, looked up): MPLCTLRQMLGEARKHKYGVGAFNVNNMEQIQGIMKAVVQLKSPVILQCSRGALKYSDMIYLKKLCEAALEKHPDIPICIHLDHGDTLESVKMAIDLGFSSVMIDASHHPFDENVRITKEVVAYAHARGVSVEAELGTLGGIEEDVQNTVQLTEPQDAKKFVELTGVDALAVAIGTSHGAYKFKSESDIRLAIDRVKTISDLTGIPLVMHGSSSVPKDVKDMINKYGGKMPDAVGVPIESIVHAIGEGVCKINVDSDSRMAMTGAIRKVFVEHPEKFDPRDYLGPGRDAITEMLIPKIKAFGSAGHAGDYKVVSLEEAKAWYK
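40 nM FBPA preincubated 10 min at RT with compound (up to 57.5 uM final), then substrate plus GAPDH/TPI/NAD/arsenate coupling and diaphorase/resazurin added. Fluorescence read after 20 min at RT, 525/598 nm.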
Cycloheximide cs: Cycloheximide Counterscreen for Small Molecule Inhibitors of Shiga Toxin; cell reporter, cycloheximide protein synthesis inhibition counterscreen; max response, %; 300,000 compounds, 12% hits; AID 2314, 2010; in the data active means max response mostly above about 13%, no sharp cut-off; inactive means mostly below about 14%; further: read at 38.3 µM for the half of the compounds with a filed dose
Shiga inhibitor: A qHTS for Small Molecule Inhibitors of Shiga Toxin. Vero cells, Shiga toxin protein synthesis inhibition reporter. inhibition, % at 38.7 µM. 290,000 compounds, 9.2% hits; in the data active means inhibition mostly above about 28%, no sharp cut-off; inactive means mostly below about 43%
TbPYK inhibitor: qHTS of Trypanosoma Brucei Inhibitors; 410,000 compounds, 0.12% hits; TbPYK enzyme, Kinase-Glo Plus ATP luminescence, 45 min; Potency, µM (top dose mostly 76.8 µM), actives largely listed as inhibitors; AID 624173, 2012; pyruvate kinase (Trypanosoma brucei), Q57TT1; further: nearly all actives have a fitted effect of over 50% in size
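Glycolytic pyruvate kinase of T. brucei was incubated with substrate, test compound and 130 uM ADP for 45 minutes at room temperature. Luminescent Kinase-Glo Plus signal was measured after 10 minutes.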
LmPK inhibitor: qHTS Assay for Inhibitors of Leishmania Mexicana Pyruvate Kinase (LmPK); 290,000 compounds, 0.37% hits; Potency, µM (top dose mostly 57.5 µM), usual class: inhibitors; purified LmPK, Kinase-Glo ATP luminescence, 1 h
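In 50 mM imidazole pH 7.2 with 7 mM MgCl2, LmPK (0.1 nM) turned over PEP (0.5 mM) and ADP (0.1 mM) for 1 h at room temperature. Luciferase read-out of ATP.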
Giardia growth: qHTS Assay for Inhibitors of Fructose-1,6-bisphosphate Aldolase from Giardia Lamblia: Giardia lamblia growth inhibition; AID 2785, 2010; 1,500 compounds, 5% hits; shares compounds with Giardia FBPA inh-1; Potency, µM (series often up to 57.5 µM), usual class: inhibitors; Giardia lamblia trophozoite growth inhibition;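 further: trophozoites exposed to compound for 48 h at 37 °C; nearly all actives have a fitted effect of over 70% in size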
Mammalian tox: qHTS Assay for Inhibitors of Fructose-1,6-bisphosphate Aldolase from Giardia Lamblia: Mammalian cellular toxicity. shares compounds with Giardia FBPA inh-1. mammalian cell viability counter-screen, qHTS. Potency, µM (highest dose often 57.5 µM), hits mostly inhibitors. 1,500 compounds, 4% hits;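 further: Chinese hamster ovary cells used as mammalian cytotoxicity surrogate; viability measured as cellular ATP by luminescence; compound exposure lasted 48 h before reading; nearly all actives have a fitted effect of over 60% in size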
Giardia FBPA inh-2: qHTS Assay for Inhibitors of Fructose-1,6-bisphosphate Aldolase from Giardia Lamblia: Primary screen confirmation; AID 2787, 2010; Potency, µM (doses to about 57.5 µM), actives largely listed as inhibitors; 1,500 compounds, 5% hits; shares compounds with Giardia FBPA inh-1; purified Giardia aldolase enzyme activity, qHTS; further: nearly all actives have a fitted effect of over 45% in size
Rabbit FBPA inh: qHTS Assay for Inhibitors of Fructose-1,6-bisphosphate Aldolase from Giardia Lamblia: Rabbit FBPA Selectivity; shares compounds with Giardia FBPA inh-1; Rabbit muscle FBPA enzyme inhibition, selectivity counter-screen; Potency, µM (doses to about 57.5 µM), most hits filed as inhibitors; 1,500 compounds, 4% hits; further: nearly all actives have a fitted effect of over 60% in size
GAPDH coupling: qHTS Assay for Inhibitors of Fructose-1,6-bisphosphate Aldolase from Giardia Lamblia: Coupling assay counterscreen confirmation; AID 2795, 2010; 1,500 compounds, 6% hits; shares compounds with Giardia FBPA inh-1; Potency, µM (doses to about 57.5 µM), actives largely listed as inhibitors; GAPDH coupling enzyme counterscreen, biochemical, qHTS; further: nearly all actives have a fitted effect of over 55% in size
Large screens that a line does not name were inactive (follow-up assays come after a bar, where shown); [ ] = another dose, or the depositor's remark. Unless noted, the call rests on the fitted dose curve; in most records, active means well fitted curve in the direction sought with a large enough effect; inconclusive means small, poorly fitted or top-dose-only effect, or another doubt; inactive means no such curve, though single readings can be large; an effect the other way counts as inactive or inconclusive.

COC(=O)c1ccc(C(=O)O)nc1	Giardia FBPA inh-1 20µM | Giardia growth inactive | Mammalian tox inactive | Giardia FBPA inh-2 inactive | Rabbit FBPA inh inactive | GAPDH coupling inactive
O=C(CSc1nnc(-c2cccnc2)n1Cc1ccccc1)NCc1ccco1	none
Cc1ccc(C=C2C(Cl)=C(Cl)C(Cl)=C2Cl)cc1	Giardia FBPA inh-1 16µM | Giardia growth inactive[10.4 µM] | Mammalian tox inactive | Giardia FBPA inh-2 inactive | Rabbit FBPA inh inactive | GAPDH coupling inactive
NC(=S)NNc1ccc(Cl)c(Cl)c1	RE007 growth inh 11µM, Giardia FBPA inh-1 13µM | Giardia growth inactive | Mammalian tox inactive | Giardia FBPA inh-2 inactive | Rabbit FBPA inh inactive | GAPDH coupling inactive
Nc1ccc2nc(Cc3ccccc3)[nH]c2c1	Giardia FBPA inh-1 16µM | Giardia growth inactive[10.4 µM] | Mammalian tox inactive | Giardia FBPA inh-2 inactive | Rabbit FBPA inh inactive | GAPDH coupling inactive
Cc1cc(NC(=O)CC#N)n(-c2nc3ccccc3[nH]2)n1	Giardia FBPA inh-1 16µM | Giardia growth inactive | Mammalian tox inactive | Giardia FBPA inh-2 inactive | Rabbit FBPA inh inactive | GAPDH coupling inactive
CCC(=O)N1N=C(c2ccc(Cl)cc2)CC1c1ccco1 (stereo unspecified)	none
COCCn1c(NC(=S)NC(=O)C2CC2)cc(=O)[nH]c1=O	Giardia FBPA inh-1 7.1µM | Giardia growth inactive | Mammalian tox inactive | Giardia FBPA inh-2 inactive | Rabbit FBPA inh inactive | GAPDH coupling inactive
CC(C)[C@H](NS(=O)(=O)c1cccc(C(F)(F)F)c1)C(=O)OCC(=O)NC(=O)NCc1ccco1	none (no result: Giardia FBPA inh-1, Cycloheximide cs, Shiga inhibitor, LmPK inhibitor)
Cc1cc(NC(=O)c2sccc2C)n(-c2nc3ccccc3[nH]2)n1	Giardia FBPA inh-1 16µM | Giardia growth inconclusive | Mammalian tox inconclusive | Giardia FBPA inh-2 inactive | Rabbit FBPA inh inactive | GAPDH coupling inactive
Cc1ccc(NNC(N)=S)cc1Cl	RE007 growth inh inconclusive, Giardia FBPA inh-1 18µM | Giardia growth inactive | Mammalian tox inactive | Giardia FBPA inh-2 inactive | Rabbit FBPA inh inactive | GAPDH coupling inactive
CCC(C)NCCOc1ccc(C(C)(C)c2ccccc2)cc1 (stereo unspecified)	Giardia FBPA inh-1 18µM | Giardia growth inconclusive | Mammalian tox inactive | Giardia FBPA inh-2 inactive | Rabbit FBPA inh inactive | GAPDH coupling inactive
COc1ccc(C(=O)Nc2cc(C)nn2-c2nc3ccccc3[nH]2)c(OC)c1	Giardia FBPA inh-1 18µM, Cycloheximide cs 20 | Giardia growth inactive | Mammalian tox inconclusive | Giardia FBPA inh-2 inactive | Rabbit FBPA inh inactive | GAPDH coupling inactive
NC(=S)NNc1ccnc2cc(Cl)ccc12	Giardia FBPA inh-1 16µM | Giardia growth inconclusive | Mammalian tox inactive | Giardia FBPA inh-2 inactive | Rabbit FBPA inh inactive | GAPDH coupling inactive
Cc1ccsc1C1C(C#N)=C(N)OC2=C1C(=O)CCC2 (stereo unspecified)	Giardia FBPA inh-1 18µM | Giardia growth inactive | Mammalian tox inactive | Giardia FBPA inh-2 inactive | Rabbit FBPA inh inactive | GAPDH coupling inconclusive
